For 40 compounds, Potency and activity change, negative = inhibition results are on record in PubChem BioAssay (Tox21).

Results filed as inconclusive are left out. Entries that show only a call come without a potency. Some compounds were tested as several samples or in several runs, with calls that do not always agree. Activity calls are given as the source filed them. The call rests on the fitted dose curve.

Sequence of Acetylcholinesterase (Homo sapiens) (P22303 whole entry, looked up): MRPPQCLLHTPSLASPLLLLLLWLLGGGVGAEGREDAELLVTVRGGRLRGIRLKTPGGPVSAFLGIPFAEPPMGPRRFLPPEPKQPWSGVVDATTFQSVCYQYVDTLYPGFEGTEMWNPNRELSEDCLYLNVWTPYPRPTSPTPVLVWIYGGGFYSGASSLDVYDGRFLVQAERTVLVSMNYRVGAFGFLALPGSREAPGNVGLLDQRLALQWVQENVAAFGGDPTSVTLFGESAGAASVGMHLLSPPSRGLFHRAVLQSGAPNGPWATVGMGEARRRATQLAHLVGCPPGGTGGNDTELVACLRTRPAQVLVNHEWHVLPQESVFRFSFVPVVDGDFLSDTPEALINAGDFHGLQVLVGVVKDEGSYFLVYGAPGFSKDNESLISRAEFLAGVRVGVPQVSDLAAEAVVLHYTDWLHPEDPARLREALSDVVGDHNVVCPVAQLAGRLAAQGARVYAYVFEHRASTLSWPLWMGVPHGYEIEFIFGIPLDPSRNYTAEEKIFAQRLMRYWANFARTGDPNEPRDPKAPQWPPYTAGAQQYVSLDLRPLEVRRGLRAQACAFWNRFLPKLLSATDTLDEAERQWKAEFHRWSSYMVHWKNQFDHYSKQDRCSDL

The target in the first assay is Acetylcholinesterase (Homo sapiens) (UniProt P22303). Description: Acetylcholinesterase (AChE) small molecule antagonists: enzyme-based qHTS assay (AID 1347397). Further: nearly all actives have a fitted effect of over 55% in size. Further: potency means the concentration at half of the fitted maximal effect. The following applies: Potency: AChE enzyme activity inhibition; outcome: AChE enzyme activity inhibition; series mostly up to 115 µM. A digest of the protocol:
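In this quantitative HTS, compounds from the Tox21 10K collection were preincubated 30 min at ambient temperature with recombinant human AChE dispensed at 50 mU/mL. Hydrolysis of acetylthiocholine was then followed for 10 min by DTNB colour development.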
For orientation: qHTS replaces the single test concentration by a dilution series.
For the compound `CC(CO)(CO)CO`, the Potency entry is “inactive”.
For `COc1ccc(N)c(C)c1`, the Potency entry was “inactive”.
The same measure, in the same setting: the value for `CC(C)C(=O)Nc1cccc(C(F)(F)F)c1` was “inactive”; that for `CC(=O)Oc1cccc(O)c1` was “inactive”.
Same read-out and setting: the value for `C=C(C)C(=O)OCCC[Si](OC)(OC)OC` was “inactive”; that for `CCC(C(=O)NC(=O)NC(C)=O)c1ccccc1` (stereo not given) was “inactive”; that for `Cn1ccnc1` was “inactive”.
For the compound `O=C1c2cccc(O)c2C(=O)c2c(O)cccc21`, the Potency result is “inactive”.
As to `C[C@@H](NCCCc1cccc(C(F)(F)F)c1)c1cccc2ccccc12`, the Potency entry was “inactive”.
Same read-out and setting: the entry for `Cc1cccc(Nc2ccncc2S(=O)(=O)NC(=O)NC(C)C)c1` is “inactive”.
Still for that read-out and setting: the value for `CCn1cc(C(=O)O)c(=O)c2cc(F)c(N3CCNCC3)nc21` was “inactive”.
As to `OC1(c2ccc(Cl)c(C(F)(F)F)c2)CCN(CCCC(c2ccc(F)cc2)c2ccc(F)cc2)CC1`, the Potency result was “inactive”.
Take `CSc1ccc(Cl)cc1`: the Potency entry is “inactive”.
In the case of `O=C(c1cc(O)c(O)c(O)c1)c1ccc(O)c(O)c1O`, the Potency result was “inactive”.
Take `CCCCOC(=O)COc1ccc(Cl)cc1Cl`: the Potency entry is “inactive”.
Same read-out and setting: the value for `CCCCCCCCCCOC(=O)c1ccccc1C(=O)OCCCCCCCC` was “inactive”; that for `Cc1cccc(C)c1NC(=O)CN1CCCC1` was “inactive”; that for `C=C[C@H]1CN2CC[C@H]1C[C@@H]2[C@@H](O)c1ccnc2ccc(OC)cc12` was “inactive”.
Same read-out and setting: the value for `Cc1c(O)cccc1O` was “inactive”; that for `CCCOCCOCCOCCO` was “inactive”; that for `C=CC(C)(CCC=C(C)C)OC(=O)/C=C/c1ccccc1` (stereo not given) was “inactive”.
Same read-out and setting: the entry for `CCCCC(CC)COC(=O)COc1cc(Cl)c(Cl)cc1Cl` (stereo not given) is “inactive”.
Take `c1ccc2c(c1)CCC2`: the Potency result is “inactive”.
On the same count and under the same terms, the entry for `CCCCCCCCCCCCCCCCN` is “inactive”; for `CCOC(=O)[C@H](CCc1ccccc1)N[C@@H](C)C(=O)N(CC(=O)O)C1Cc2ccccc2C1` it is “inactive”.
Regarding `CC(=O)[C@H]1CC[C@H]2[C@@H]3C[C@H](C)C4=CC(=O)CC[C@]4(C)[C@H]3[C@@H](O)C[C@]12C`, the Potency entry is “inactive”.
On to `CCCCCCCCCCCCO`, for which the Potency entry was “inactive”.
For the compound `CN(C)CCN(Cc1ccsc1)c1ccccn1`, the Potency entry was “inactive”.
On to `O=C1OC2(c3ccccc31)c1cc(I)c(O)c(I)c1Oc1c2cc(I)c(O)c1I`, for which the Potency was 40.4 µM (active) and inactive.
Same read-out and setting: the value for `CC(=O)c1ccccc1O` was “inactive”; that for `CCCC(C)CO` (stereo not given) was “inactive”; that for `Cc1ccccc1S(N)(=O)=O` was “inactive”.
As to `CC(C)(C)CC(C)(C)c1ccc(Nc2ccc(C(C)(C)CC(C)(C)C)cc2)cc1`, the activity change, negative = inhibition was -6.81% [at 10.5 µM] (inactive).
For the compound `OCc1cccc(Oc2ccccc2)c1`, the Potency entry is “inactive”.
Same read-out and setting: the entry for `Nc1ccn([C@H]2CC[C@@H](CO)O2)c(=O)n1` is “inactive”; for `COP(=O)(OC)OC(c1ccc(Cl)cc1)P(=O)(OC)OC` (stereo not given) it is “inactive”; for `COc1ccc(C(=O)N2CCN(CC(=O)N3CCOCC3)CC2)cc1` it is “inactive”.
The same measure, in the same setting: the entry for `O=C(O)c1ccco1` is “inactive”; for `CC(C)(C)NC(=O)[C@H]1CC[C@H]2[C@@H]3CC[C@H]4NC(=O)C=C[C@]4(C)[C@H]3CC[C@]12C` it is “inactive”.
On the same count and under the same terms, the entry for `Cn1cnc([N+](=O)[O-])c1Sc1ncnc2nc[nH]c12` is “inactive”.

The next assay has the same target. Put plainly: Acetylcholinesterase (AChE) small molecule antagonists: fluorescence cell-based qHTS assay (AID 1347398). Further: nearly all actives have a fitted effect of over 50% in size. To be noted: SH-SY5Y cells; Potency: AChE activity; outcome: AChE activity; series mostly up to 115 µM. The method, boiled down: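 Cells (SH-SY5Y) attached overnight, were dosed with compound or DMSO vehicle for 30 min at 37 C, and then incubated 40 min at room temperature with acetylthiocholine and Thiolite Green; green fluorescence indexed AChE activity.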
With `CC(CO)(CO)CO`, the Potency entry was “inactive”.
`COc1ccc(N)c(C)c1`: the Potency result is “inactive”.
Take `CC(C)C(=O)Nc1cccc(C(F)(F)F)c1`: the Potency entry was “inactive”.
On the same count and under the same terms, the entry for `CC(=O)Oc1cccc(O)c1` is “inactive”; for `C=C(C)C(=O)OCCC[Si](OC)(OC)OC` it is “inactive”.
Same read-out and setting: the entry for `CCC(C(=O)NC(=O)NC(C)=O)c1ccccc1` (stereo not given) is “inactive”.
Consider `Cn1ccnc1`, for which the Potency entry is “inactive”.
The same measure, in the same setting: the entry for `O=C1c2cccc(O)c2C(=O)c2c(O)cccc21` is “inactive”.
Take `C[C@@H](NCCCc1cccc(C(F)(F)F)c1)c1cccc2ccccc12`: the Potency entry is “inactive”.
In the case of `Cc1cccc(Nc2ccncc2S(=O)(=O)NC(=O)NC(C)C)c1`, the Potency result is “inactive”.
With `CCn1cc(C(=O)O)c(=O)c2cc(F)c(N3CCNCC3)nc21`, the Potency entry was “inactive”.
Still for that read-out and setting: the value for `OC1(c2ccc(Cl)c(C(F)(F)F)c2)CCN(CCCC(c2ccc(F)cc2)c2ccc(F)cc2)CC1` was “inactive”; that for `CSc1ccc(Cl)cc1` was “inactive”; that for `O=C(c1cc(O)c(O)c(O)c1)c1ccc(O)c(O)c1O` was “inactive”.
Same read-out and setting: the value for `CCCCOC(=O)COc1ccc(Cl)cc1Cl` was “inactive”; that for `CCCCCCCCCCOC(=O)c1ccccc1C(=O)OCCCCCCCC` was “inactive”.
Same read-out and setting: the value for `Cc1cccc(C)c1NC(=O)CN1CCCC1` was “inactive”.
For `C=C[C@H]1CN2CC[C@H]1C[C@@H]2[C@@H](O)c1ccnc2ccc(OC)cc12`, the Potency result is “inactive”.
On the same count and under the same terms, the entry for `Cc1c(O)cccc1O` is “inactive”; for `CCCOCCOCCOCCO` it is “inactive”.
Consider `C=CC(C)(CCC=C(C)C)OC(=O)/C=C/c1ccccc1` (stereo not given), for which the Potency entry was “inactive”.
Still for that read-out and setting: the entry for `CCCCC(CC)COC(=O)COc1cc(Cl)c(Cl)cc1Cl` (stereo not given) is “inactive”; for `c1ccc2c(c1)CCC2` it is “inactive”.
On the same count and under the same terms, the entry for `CCCCCCCCCCCCCCCCN` is “inactive”; for `CCOC(=O)[C@H](CCc1ccccc1)N[C@@H](C)C(=O)N(CC(=O)O)C1Cc2ccccc2C1` it is “inactive”.
Still for that read-out and setting: the value for `CC(=O)[C@H]1CC[C@H]2[C@@H]3C[C@H](C)C4=CC(=O)CC[C@]4(C)[C@H]3[C@@H](O)C[C@]12C` was “inactive”; that for `CCCCCCCCCCCCO` was “inactive”.
As to `CN(C)CCN(Cc1ccsc1)c1ccccn1`, the Potency entry is “inactive”.
On the same count and under the same terms, the value for `O=C1OC2(c3ccccc31)c1cc(I)c(O)c(I)c1Oc1c2cc(I)c(O)c1I` was “inactive”; that for `CC(=O)c1ccccc1O` was “inactive”.
On the same count and under the same terms, the value for `CCCC(C)CO` (stereo not given) was “inactive”; that for `Cc1ccccc1S(N)(=O)=O` was “inactive”.
Regarding `CC(C)(C)CC(C)(C)c1ccc(Nc2ccc(C(C)(C)CC(C)(C)C)cc2)cc1`, the activity change, negative = inhibition is -4.09% [at 10.5 µM] (inactive).
With `OCc1cccc(Oc2ccccc2)c1`, the Potency entry was “inactive”.
As for `Nc1ccn([C@H]2CC[C@@H](CO)O2)c(=O)n1`, the Potency entry was “inactive”.
For `COP(=O)(OC)OC(c1ccc(Cl)cc1)P(=O)(OC)OC` (stereo not given), the Potency entry was “inactive”.
Same read-out and setting: the entry for `COc1ccc(C(=O)N2CCN(CC(=O)N3CCOCC3)CC2)cc1` is “inactive”.
For `O=C(O)c1ccco1`, the Potency result is “inactive”.
Take `CC(C)(C)NC(=O)[C@H]1CC[C@H]2[C@@H]3CC[C@H]4NC(=O)C=C[C@]4(C)[C@H]3CC[C@]12C`: the Potency entry is “inactive”.
On the same count and under the same terms, the entry for `Cn1cnc([N+](=O)[O-])c1Sc1ncnc2nc[nH]c12` is “inactive”.
